Screens as filed in PubChem.
G9a block = G9a (human) methyltransferase inhibition | Q96KQ7 | G9a H3K9 monomethylation, AlphaScreen, 2 h | Potency, µM (highest dose often 102 µM), without a hit: top-dose activity, negative = inhibition, hits mostly inhibitors | 350,000 tested, 8.8% active; note: potency is the fitted concentration of half-maximal effect; % is set by controls: 0 for no effect and ±100 for the full control effect; nearly all actives have a fitted effect of over 75% in size
Target sequence (Q96KQ7 913-1193 limits assumed): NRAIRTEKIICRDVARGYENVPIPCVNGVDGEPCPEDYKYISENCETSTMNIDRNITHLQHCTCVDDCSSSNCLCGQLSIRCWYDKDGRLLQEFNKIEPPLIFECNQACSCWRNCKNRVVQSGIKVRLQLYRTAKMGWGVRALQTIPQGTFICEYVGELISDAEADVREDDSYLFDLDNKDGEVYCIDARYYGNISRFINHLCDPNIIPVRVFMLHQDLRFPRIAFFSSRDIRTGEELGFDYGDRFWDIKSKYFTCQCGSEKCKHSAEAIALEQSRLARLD
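Quantitative HTS format: methyltransferase activity on a biotin-tagged H3K9 peptide is measured by AlphaScreen, using a rabbit anti-monomethyl-H3K9 antibody with streptavidin donor and anti-IgG acceptor beads. Final levels are 20 nM enzyme, 500 nM peptide, 20 uM SAM; 2 h RT.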
HP1b binding inh = blocks HP1-beta chromodomain binding to methylated histone tails | P83916 | AlphaScreen HP1-beta / biotin-H3K9me3 peptide binding | Potency, µM (titrated, usually from 114 µM), for the others: top-dose activity change, negative = inhibition, hits mostly inhibitors | 390,000 tested, 0.56% active | AID 540317; note: potency is the fitted concentration of half-maximal effect; nearly all actives have a fitted effect of over 70% in size
Target sequence (P83916 whole entry, looked up): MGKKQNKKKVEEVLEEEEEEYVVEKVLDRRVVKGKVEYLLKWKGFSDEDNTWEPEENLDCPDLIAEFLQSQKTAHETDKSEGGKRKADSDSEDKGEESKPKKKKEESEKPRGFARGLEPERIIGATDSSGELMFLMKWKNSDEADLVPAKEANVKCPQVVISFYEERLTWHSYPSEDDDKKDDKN
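Compound inhibition of the preformed complex between 50 nM HP1-beta and 50 nM biotinylated H3K9me3 peptide was read by AlphaScreen. Buffer was PBS pH 7.4 with 0.01% Tween-20. Incubations ran 30 min at room temperature, with 10 ug/mL donor/acceptor beads.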
Six1-Eya2 blk = Six1/Eya2 interaction inhibition; AlphaScreen GST-Six1/His-Eya2 binding, biochemical; active compounds read low; activity change, % (concentration not given with the values); 360,000 tested, 0.56% active; AID 651725; in the data active = activity change below about -65%; inconclusive = mostly about -30% to -63%; note: % is set by controls: 0 for no effect and ±100 for the full control effect
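AlphaScreen luminescence read after one hour at 37 °C in darkness. Pin-transferred compounds met GST-Six1 and His-Eya2 protein (5X stock 250 nM/500 nM) plus glutathione donor and Ni-chelate acceptor beads (5X, 50 ug/mL).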
JMJD2A Tudor = JMJD2A Tudor domain (human) inhibition | O75164 | AlphaScreen JMJD2A-Tudor / H3K4me3 peptide binding | Potency, µM (series often up to 114 µM), for inactives: at the highest dose activity change, negative = inhibition, most hits filed as inhibitors | 390,000 tested, 4.4% active | AID 504339; note: potency is the fitted concentration of half-maximal effect; % is set by controls: 0 for no effect and ±100 for the full control effect; nearly all actives have a fitted effect of over 50% in size
CtBP-E1A inh = CtBP/E1A binding inhibition; AlphaScreen GST-E1A/His-CtBP binding, 1536-well; active compounds read low; activity change, % (no concentration beside the values); 340,000 tested, 0.49% active; AID 651724; in the data active = activity change below about -65%; inconclusive = mostly about -30% to -63%; note: % is set by controls: 0 for no effect and ±100 for the full control effect
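Homogeneous bead-based format: GST-tagged E1A captured on glutathione donor beads, His-tagged CtBP on nickel acceptor beads; compounds precede bead addition by 2 h at 37 °C.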
BAZ2B inh = BAZ2B (human) inhibition. Q9UIF8. AlphaScreen BAZ2B-H3K14Ac peptide displacement. Potency, µM (series often up to 114 µM), for inactives: at the highest dose activity change, negative = inhibition, hits mostly inhibitors. 360,000 tested, 4.4% active. AID 504333; note: potency is the fitted concentration of half-maximal effect; % is set by controls: 0 for no effect and ±100 for the full control effect; nearly all actives have a fitted effect of over 60% in size
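Complex of BAZ2B and biotin-H3K14Ac (50 nM apiece) forms over 30 min at RT, then faces library compounds up to 110 uM for another 30 min; AlphaScreen beads added, 20 min dark incubation, luminescence read.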
* = called active by the depositor; ! = not confirmed by another sample; [ ] = another dose, or the depositor's remark. Most compounds without a hit are left out; they make up all but 10% or so of the library. Unless noted, calls come from the whole dose curve; as a rule, active = well fitted inhibition curve with a large enough effect; inconclusive = small, poorly fitted or top-dose-only effect; inactive = no such curve, though single readings can be large or run the other way.

For Cc1oc2ccccc2c1CC(=O)NCCCN(C)C the results were G9a block 50µM*, HP1b binding inh 59%, Six1-Eya2 blk 6, JMJD2A Tudor -21% and BAZ2B inh inconclusive.
`Nc1ccc(S(=O)(=O)NN=CC=Cc2ccccc2[N+](=O)[O-])cc1` gave HP1b binding inh 13%, Six1-Eya2 blk 7, JMJD2A Tudor -28% and CtBP-E1A inh 4.
`COc1ccc(C(=O)NNc2ncnc3c2cnn3-c2ccccc2)cc1` gave G9a block 21%[59 µM], HP1b binding inh 41%, JMJD2A Tudor inconclusive and BAZ2B inh 3%.
`Cc1c(C(=O)NNc2cc(=O)n(C)c(=O)n2C)cccc1[N+](=O)[O-]` gave G9a block 1%, HP1b binding inh 18%, Six1-Eya2 blk -13, JMJD2A Tudor -10%, CtBP-E1A inh -17 and BAZ2B inh 0%.
Screening CN(C)c1ccc(-c2ccncc2)cc1 returned G9a block 8%[2.33 µM] and BAZ2B inh 4%.
`Cn1cccc1/C=N\NC(=O)C1COc2ccccc2O1` (stereo unspecified) gave G9a block -16%, HP1b binding inh 41%, Six1-Eya2 blk -9, JMJD2A Tudor -6% and BAZ2B inh inconclusive.
For COC(=O)[C@H]1[C@H]2C[C@@H]3c4[nH]c5cc(OC)ccc5c4CCN3C[C@H]2C[C@@H](OC(=O)c2cc(OC)c(OC)c(OC)c2)[C@@H]1OC the results were G9a block 22µM*!, HP1b binding inh inconclusive, Six1-Eya2 blk inconclusive, JMJD2A Tudor 56µM*, CtBP-E1A inh -28 and BAZ2B inh 28µM*.
For Cn1cnc([N+](=O)[O-])c1Sc1ncnc2nc[nH]c12 the results were G9a block 16%[12.7 µM], HP1b binding inh 21%, Six1-Eya2 blk -7, JMJD2A Tudor 3%, CtBP-E1A inh -2 and BAZ2B inh -5%.
O=C1NN(c2ccccc2)C(=O)C1=Cc1ccccc1O was read as Six1-Eya2 blk -2 and CtBP-E1A inh -6.
COc1ccc(-n2cccc2/C=C/[N+](=O)[O-])cc1 was read as G9a block 40µM*, HP1b binding inh 45µM*, Six1-Eya2 blk -17, JMJD2A Tudor 45µM*, CtBP-E1A inh -6 and BAZ2B inh 35µM*.
Cn1c(=O)c2c(SCC(=O)NCC3CCCO3)nc(-c3cccs3)nc2n(C)c1=O (stereo unspecified) was read as G9a block 50µM* and BAZ2B inh -1%.
O=C(NNC(=S)Nc1ccccc1)c1cccc(Br)c1 was read as G9a block 50µM*, HP1b binding inh 3%, Six1-Eya2 blk 0, JMJD2A Tudor -19%, CtBP-E1A inh 17 and BAZ2B inh 8%.
For COc1cc(CO)cc(Br)c1OCC(=O)O the results were G9a block 50µM*, HP1b binding inh 30%, Six1-Eya2 blk 27, JMJD2A Tudor inconclusive, CtBP-E1A inh 9 and BAZ2B inh -4%.
`O=C1Cc2ccccc2C(=O)N1` gave Six1-Eya2 blk 22 and CtBP-E1A inh inconclusive.
Screening CCC(=O)N1CCc2cc(S(=O)(=O)CCC(=O)Nc3ccc(F)c(F)c3)ccc21 returned G9a block 5%, HP1b binding inh 22%, Six1-Eya2 blk 11, JMJD2A Tudor -23%, CtBP-E1A inh -1 and BAZ2B inh 56µM*.
For Nc1nnc2c(n1)[nH]c1ccccc12 the results were G9a block 20%[59 µM], HP1b binding inh 49%, JMJD2A Tudor -10% and BAZ2B inh -19%.
CCOc1ccc(C2c3c(oc4cc(C)c(C)cc4c3=O)C(=O)N2CCCN2CCOCC2)cc1 (stereo unspecified) was read as G9a block 28µM*, HP1b binding inh 45%, Six1-Eya2 blk 1, JMJD2A Tudor -15%, CtBP-E1A inh -3 and BAZ2B inh 9%.
For Cc1ncc(CO)c(/C=N/NC(=S)Nc2ccc(Cl)c(Cl)c2)c1O the results were HP1b binding inh inconclusive, Six1-Eya2 blk -16, JMJD2A Tudor inconclusive and BAZ2B inh 22µM*.
Screening Cc1ccc(S(=O)(=O)n2nc(-c3ccco3)nc2NCc2ccc(N(C)C)cc2)cc1 returned G9a block 8.9µM*, HP1b binding inh -15%, JMJD2A Tudor 25µM* and BAZ2B inh 10µM*.
`COC(=O)c1sc(N2C(=O)C(O)=C(C(=O)c3ccc(C)o3)C2c2ccc([N+](=O)[O-])cc2)nc1C` (stereo unspecified) gave G9a block inconclusive, HP1b binding inh 10%, Six1-Eya2 blk -12, JMJD2A Tudor inconclusive, CtBP-E1A inh -13 and BAZ2B inh -6%.
CS(=O)(=O)c1nc(-c2ccco2)cc(C(F)(F)F)n1 was read as G9a block 32µM* and BAZ2B inh -1%.
`Cc1ccc(NS(=O)(=O)c2cc3c(cc2N(C)C)CCC(=O)N3)cc1C` gave JMJD2A Tudor -35%.
CN(C(=O)c1cccc(N2C(=O)C3CC=CCC3C2=O)c1)C1CCCCC1 (stereo unspecified) was read as G9a block 50µM*, HP1b binding inh 13%, Six1-Eya2 blk 0, JMJD2A Tudor -19%, CtBP-E1A inh -1 and BAZ2B inh -10%.
Screening O=C(Oc1cc(=O)oc2c1c(=O)n1c3c(cccc23)CC1)c1ccccc1 returned HP1b binding inh -3%, Six1-Eya2 blk -19, JMJD2A Tudor inconclusive, CtBP-E1A inh -5 and BAZ2B inh 50µM*.
COc1ccc(NC(=O)c2ccc3c(c2)NC(=O)CS3)cc1 was read as G9a block inconclusive, HP1b binding inh 12%, Six1-Eya2 blk -3, JMJD2A Tudor 56µM*, CtBP-E1A inh 14 and BAZ2B inh 9%.
Screening COc1cc(Cl)cc2c1Sc1ccccc1/C2=C/CCN(C)C returned G9a block inconclusive, HP1b binding inh -18%, Six1-Eya2 blk -18, JMJD2A Tudor inconclusive, CtBP-E1A inh -25 and BAZ2B inh 45µM*.
For COc1ccc(C(c2nnnn2CCc2ccccc2)N2CCN(C3CCCC3)CC2)cc1 (stereo unspecified) the results were G9a block 79µM*, HP1b binding inh 11%, Six1-Eya2 blk 0, JMJD2A Tudor -32%, CtBP-E1A inh -3 and BAZ2B inh 5%.
